Structures are written as SMILES. Screen size: about 69,000 compounds; about 8,600 (12%) showed an effect of 50% or more. What follows is part of a selection rich in strong results, with near analogues and random picks from the rest.

Here are results for 100 molecules from ChEMBL document CHEMBL4513216, “Probing the Open Global Health Chemical Diversity Library for Multistage-Active Starting Points for Next-Generation Antimalarials” (ACS Infect Dis, 2020).

In this experiment the test system is Plasmodium berghei. The experiment can be described thus: Screen against P. berghei liver stage (PbLuc), transformed with Luciferase, at 10uM. The experiment is classed as functional, HepG2. The following applies: tested at 10 uM.
As to `CN1CCN(C(CNC(=O)CCn2cccn2)c2cccs2)CC1` (stereo not given), the INHIBITION was 31.2%. Take `CN(C)C(=O)N1CCC2(CC1)COCCN(c1ncccn1)C2`: the INHIBITION worked out at -30%. With `CSCC[C@H](N)C(=O)NCc1cc2n(n1)CCCN(C(=O)N(C)C)C2` the figure was 3.19%; with `O=C(Cc1csc(Cc2ccccn2)n1)NCCCN1CCCC1=O`, 17.5%. As for `Cn1cc(CN2CCn3cc(Cn4cccn4)nc3C2)cn1`, the INHIBITION is listed as -6.23%. With `CN(CC1CCN(CCO)CC1)CC(O)c1ccc(F)c(F)c1` (stereo not given) the figure was 49.9%; with `Cc1n[nH]c2ncc(CNC3CCN(Cc4ccccn4)CC3)cc12`, -20.6%. Consider `CCC[C@@H]1CN(c2cncc(C(=O)N3CCOCC3)n2)C[C@H]1N(C)C`, for which the INHIBITION is recorded as -31.7%.

Turning to `O=C(c1ccc[nH]1)N1C[C@@H]2CC[C@H]1CN(c1ncccn1)C2`, the INHIBITION was determined as -16.5%. Consider `CCOCC1CN(CCc2ccccc2)Cc2c1cnn2C` (stereo not given), for which the INHIBITION is 50%.

In the case of `CS(=O)(=O)N[C@@H]1CN(C(=O)c2cnccn2)[C@@H]2CCCO[C@@H]21`, the INHIBITION was found to be 26.4%. With `CS(=O)(=O)N1CCC(NC(=O)COc2ccccc2Cl)CC1`, the INHIBITION was -19.9%. Consider `Cc1cnn(CC2CCCCN2C(=O)c2ccc3c(c2)nnn3C)c1` (stereo not given), for which the INHIBITION is listed as -17.8%. For `CC(C)Cc1noc(CN(C)c2cc(C(C)C)nc3ccnn23)n1`, the INHIBITION worked out at 23.5%. With `Cc1cccc(N2CCc3ncnc(C4CC4)c3CC2)n1` the figure was -11.6%; with `CC(C)NC(=O)[C@]12COC[C@H]1CN(Cc1cnn(C)c1)C2`, -1.36%; with `O=c1[nH]c2ccc(S(=O)(=O)N(CCO)Cc3ccncc3)cc2[nH]1`, 17.5%. `O=C(CCc1cc2n(n1)CCCN(CCc1ccccc1)C2)NC1CC1`: the INHIBITION is reported as 24.1%. Turning to `CCCc1ccc(S(=O)(=O)NCCNC(=O)c2ccoc2)cc1`, the INHIBITION was 5.05%. With `COc1ccc(Cl)c(NCC(=O)NCC(=O)N2CCCC2)c1` the figure was 24.1%; with `Cc1noc(C)c1CN1C[C@@H]2C[C@H](C(=O)NCC3CC3)N(C)[C@@H]2C1`, 26%. The same measure for `CC1CCCCN1C(=O)Cn1cnc(C#N)n1` (stereo not given): 69.3%. Turning to `COc1ncccc1C(=O)N1CCCC1c1nc(-c2ccccc2)n[nH]1` (stereo not given), the INHIBITION was 47.6%. With `CSCCC(=O)N1CCCC(c2ncc[nH]2)C1` (stereo not given) the figure was -8.66%; with `CN(CC(=O)NCC(=O)Nc1ccc(F)cc1)Cc1cccs1`, 5.87%. As for `CCCOc1ccccc1CCCNc1ncnc2oc(C)nc12`, the INHIBITION came out at 83.5%. The same measure for `COc1cc2c(nn1)CCN(Cc1ncc(C(C)(C)C)o1)C2`: 18.9%. In the case of `CNc1cc2c(nn1)CCN(C(=O)c1cc(C)n(C3CC3)c1C)C2`, the INHIBITION is 79.1%.

In the case of `Cc1cc(CN2CCN(C(=O)NCc3csc(C)n3)CC2)no1`, the INHIBITION was determined as 26.4%. Take `COC(=O)CSc1nnc(CCNC(=O)OC(C)(C)C)o1`: the INHIBITION stood at 52.5%.

Take `Cn1cccc1C(=O)N1CCC2(CC1)COC(COc1ccccn1)C2` (stereo not given): the INHIBITION is recorded as -8.19%. For `O=C(O)c1cccnc1CN(Cc1ccsc1)C1CC1`, the INHIBITION turned out to be 87.5%. `c1ccc(-c2noc(CCNC3CCOC4(CCOCC4)C3)n2)nc1` (stereo not given): the INHIBITION is -37.8%. Regarding `Cc1nnc(C[C@@H]2COC[C@H]3CN(C(=O)c4ccco4)C[C@@H]23)o1`, the INHIBITION is 2.4%. The same measure for `O=C(NC1CCCC1)c1nc(COc2ccc3c(c2)OCO3)no1`: 62.9%; for `Cc1nsc(N2CCN(C(=O)Nc3cccc(C#N)c3)CC2)n1`: 37.2%. The same measure for `COCCO[C@H]1CCN(Cc2cccs2)[C@H]1Cc1cccnc1`: 32.7%; for `O=C1CC(c2ccc(F)cc2)c2cnn(C3CCCC3)c2N1` (stereo not given): 70.2%. With `COc1cc(C2CC(=O)Nc3c2nc2n3CCCC2)cc2c1OCO2` (stereo not given) the figure was 34%.

`COc1cccc(COCC(O)CN2CC(n3cccn3)C2)c1` (stereo not given): the INHIBITION came out at 52%. The same measure for `O=C(C1CCOC1)N1CCC2(CC1)COC2` (stereo not given): 19.8%; for `CCc1nc(C2CCCN2Cc2nnc(C3CCC3)o2)no1` (stereo not given): 41.65%; for `CC(CCN1CCC(n2cc(CCO)nn2)CC1)c1ccccc1` (stereo not given): 24.9%. The same measure for `Cc1ccc(C#N)c(N2CCCC(c3nccn3Cc3cscn3)C2)n1` (stereo not given): 56.7%; for `CCOc1ccc(CN2CCN(C(=O)c3ccc(C)n3C)CC2)cc1`: 74.8%. The same measure for `CC(CNC(=O)c1ccc(Cl)cc1I)N1CCCC1` (stereo not given): 17.4%; for `COc1cccc(-c2ccnc3nc(N4CCCCC4)[nH]c(=O)c23)c1`: 14.3%. Take `c1cncc(-c2nccc(CN3CCC(N4CCCCC4)CC3)n2)c1`: the INHIBITION was found to be 17.1%. Turning to `COc1ccccc1CN1CC[C@H]2C[C@H](C(=O)N3CCCC3)O[C@H]2C1`, the INHIBITION is listed as 64.2%. In the case of `CC(C)c1noc(CCC(=O)NC(C)c2ccccn2)n1` (stereo not given), the INHIBITION is listed as -40.96%. With `Cc1cccc(C2(C(=O)NCC3CN(C)CCO3)CC2)c1` (stereo not given) the figure was 19.8%. Consider `CC(=O)N1CCC(c2nc3ccc(C)cn3n2)CC1`, for which the INHIBITION is recorded as 1.7%. With `Cc1cc(C(O)CCNC(=O)c2ccc(Cl)s2)c(C)o1` (stereo not given) the figure was -1.04%; with `CC(C)n1cnnc1CNC(=O)c1cnc2ccccc2n1`, -4.73%.

`CN(C)C(=O)N1C[C@H]2CC[C@@H](C1)N(Cc1nnc(-c3ccccc3)o1)C2`: the INHIBITION is -3.73%.

On to `CSc1cc2c(cc1NC(=O)NCCn1ccnc1)OCCO2`, for which the INHIBITION was 64.6%. Turning to `O=C(N[C@@H]1CN(Cc2ccoc2)[C@@H]2CCCO[C@@H]21)C1CC1`, the INHIBITION is on record as 11.2%. On to `Cc1cccc(C(C(=O)NC(C)(C)CN2CCCC2)N(C)C)c1` (stereo not given), for which the INHIBITION is -13.2%. Take `Cc1cnn(CC2CCCN2C(=O)c2ccc(-n3cccn3)nc2)c1` (stereo not given): the INHIBITION was found to be 16.2%.

`Cc1ccnc(CC(C)N(C)Cc2ccc3c(c2)OCCO3)c1` (stereo not given): the INHIBITION is on record as 8.11%. Turning to `Cn1cccc1C(=O)N1CCN(Cc2ccncc2)c2ncccc2C1`, the INHIBITION is listed as -33%.

Take `NC(=O)c1cccc2nc([C@H]3CCN(Cc4ccccc4F)C3)[nH]c12`: the INHIBITION was 14.9%. With `CS(=O)(=O)N1CCC(CNc2cc(Cl)ccc2C#N)CC1` the figure was -13.9%; with `O=C(CCc1ccc2c(c1)CCO2)Nc1nnn[nH]1`, 28.6%; with `Cc1cc(C)n2c(CCCNS(=O)(=O)c3ccccc3)nnc2n1`, 34.6%.

Consider `CCN(Cc1ccncc1)C1CCCN(C/C=C/c2ccc(F)cc2)C1` (stereo not given), for which the INHIBITION came out at 55.9%. In the case of `CN(Cc1nnc2n1CCC2)C(=O)Cc1ccc2c(c1)CCC2`, the INHIBITION is 19.2%. For the molecule `Cc1ccc2c(c1)C1(CCN(C(N)=O)CC1)CN2CC1CC1`, the INHIBITION stood at 44.8%.

With `COc1ccccc1OCCC(=O)N1CCCC1Cn1cccn1` (stereo not given), the INHIBITION is 33.3%.

Turning to `COc1cccc2cc(CNCc3ccc(N4CCCC4)nc3)oc12`, the INHIBITION turned out to be 21.6%. As to `O=C1NCC2(CCCN(C(=O)c3ccc4c(c3)OCCO4)CC2)O1` (stereo not given), the INHIBITION came out at 42.6%. Take `CCOCC1CCCN(C(=O)NCc2cn3c(C)cccc3n2)C1` (stereo not given): the INHIBITION was 21.6%. With `Cc1ccc(N(CC(=O)c2ccc(Br)cc2)C2=NCCCCC2)cc1`, the INHIBITION is recorded as 87.6%.

Consider `COCC1CC2(CCN(Cc3cnn(C)c3)CC2)CN1c1ncccn1` (stereo not given), for which the INHIBITION is 18.5%. For the molecule `O=C(NCC1CC1)[C@H]1C[C@H]2OCC[C@H]2N(Cc2ccoc2)C1`, the INHIBITION is given as 35.3%. With `CN1CCN(C(=O)Cc2cccc(F)c2)Cc2cccnc21` the figure was -3.19%; with `Fc1ccc(OCCCNC2=NCCN2)cc1`, 54.4%.

As for `COc1cc(N2C[C@@H]3COC[C@@H](Cc4nnc(C)o4)[C@@H]3C2)ncn1`, the INHIBITION is 50.3%. The same measure for `CCC1CN(c2nnc(C)c(C)c2C#N)CCO1` (stereo not given): 17.8%; for `NC1CCN(C(=O)c2cnc(Cc3c(Cl)cccc3Cl)nc2O)C1` (stereo not given): 51.3%. As to `CN(C)S(=O)(=O)c1ccc(CN2CCCC2c2ccsc2)o1` (stereo not given), the INHIBITION is given as -0.96%. With `O=C(C1CC1)N1CCC(c2nc(O)c3c(n2)CCN(C2CCCC2)C3)C1` (stereo not given) the figure was 22.7%; with `CN(Cc1cc[nH]n1)C(=O)c1cn(Cc2ccccc2Cl)nn1`, 39.4%. Regarding `CN1CCN(c2ncccn2)CC1C(N)=O` (stereo not given), the INHIBITION is recorded as -7.66%. The same measure for `Cc1ccc(C)c(CSc2nnc([C@@H](N)C(C)C)o2)c1`: 34.5%; for `Cn1nc(CNC(=O)c2cccc(C(F)(F)F)c2)c2c1CCOC2`: 15.9%. With `O=C1C[C@@H]2CC[C@H](CN1)N2C(=O)CCc1ccsc1` the figure was 36.7%. The same measure for `Cc1nc(C(=O)N2CCCC(c3ccc4sc(N)nc4n3)C2)co1` (stereo not given): 5.56%.

On to `CC(C)NS(=O)(=O)c1cc(C(=O)O)cc(-c2ccccc2F)c1`, for which the INHIBITION is recorded as -108%. With `Cn1cc(CN2C[C@@H]3OCCN(c4ncccn4)[C@@H]3C2)cn1` the figure was 83.5%; with `Cc1cccc(C)c1NC(=O)CC(CN1CCN(C)CC1)C(=O)O` (stereo not given), 5.21%.

`Cc1[nH]c2ccc(C#N)cc2c1CCNc1ncnc2c1CCNCC2`: the INHIBITION was 44.3%. With `Cc1ccc(CNC(=O)NCc2cccnc2N(C)C)s1` the figure was 15.5%; with `Cc1cnn(CCNCc2nnc(Cc3ccccc3)o2)c1`, 2.97%.

With `Cc1ccc(-c2cnn(CC(=O)NC(C)C)c2)cc1`, the INHIBITION is on record as 45.7%. With `O=C(CN1CCC(c2ccccc2)C1)NCC(F)(F)F` (stereo not given) the figure was 37.8%. With `COc1cc(CNc2nc(N3CCOCC3)ns2)cc(OC)c1OC` the figure was 8.05%; with `CC(=O)N1CCC2(CC1)CCN(S(=O)(=O)c1ccccc1)C2`, -18.4%. For the molecule `Cc1nnsc1CN1C[C@H]2CC[C@@H](C1)N(Cc1c(C)noc1C)C2=O`, the INHIBITION worked out at -42.9%. Take `Cc1cc(C)n(CC2CCCN2C(=O)c2cccc(C#N)c2)n1` (stereo not given): the INHIBITION worked out at -3.585%.
